The panel holds about 79,000 compounds, 15% with a hit somewhere; the sample as a whole holds those more often. Active and inactive are the calls of the source. Rule as the data show it: active = growth inhibition above about 70%; inactive = the rest.
Columns and labels:
[1] = NCI Yeast Anticancer Drug Screen. Data for the rad52 strain (AID 147);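 also: 0% = growth of vehicle-treated control cultures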; conditions: S. cerevisiae rad52 mutant growth inhibition, hits give high values
Procedure, shortened: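 Genetically altered yeast (DNA damage repair defect) treated with compound; inhibition calculated relative to vehicle.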

[2] = NCI Yeast Anticancer Drug Screen. Data for the wt1 strain (AID 149);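 also: 0% = growth of vehicle-treated wt1 cultures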; conditions: S. cerevisiae wt1 strain (SPY 50644) growth inhibition, hits give high values
Procedure, shortened: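 Each compound is tested on wt1 yeast and the loss of growth versus vehicle gives the inhibition value.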

[3] = NCI Yeast Anticancer Drug Screen. Data for the rad50EPP+ strain (AID 151);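 also: 0% = growth of vehicle-treated control cultures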; conditions: S. cerevisiae rad50 mutant strain, hits give high values
Procedure, shortened: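 Strain rad50EPP+; compound exposure; % growth inhibition vs vehicle.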

[4] = NCI Yeast Anticancer Drug Screen. Data for the rad50 strain (AID 155);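 also: 0% = growth of vehicle-only cultures of the same strain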; conditions: S. cerevisiae rad50 strain growth inhibition, hits give high values
Procedure, shortened: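 Vehicle-treated cultures provide the reference for the growth inhibition reported for compound-exposed, repair-deficient yeast.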

[5] = NCI Yeast Anticancer Drug Screen. Data for the mec2-1 strain (AID 157); conditions: S. cerevisiae mec2-1 strain, hits give high values
Procedure, shortened: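 Cells of the genetically defined mec2-1 yeast strain are incubated with test compound. Inhibition of growth is calculated against vehicle-treated controls.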

[6] = NCI Yeast Anticancer Drug Screen. Data for the sgs1 mgt1 strain (AID 161);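 also: 0% = growth of cultures given vehicle only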; conditions: S. cerevisiae sgs1 mgt1 strain, hits give high values
Procedure, shortened: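 Inhibition of yeast growth, normalised to vehicle-treated controls, is reported for a strain bearing genetic alterations in DNA damage repair.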

[7] = NCI Yeast Anticancer Drug Screen. Data for the CLN2oe strain (AID 163);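 also: 0% = growth of vehicle-only control cultures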; conditions: S. cerevisiae CLN2oe strain, hits give high values
Procedure, shortened: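 Strain altered in cell-cycle control, incubated with compound; growth compared to solvent-treated controls.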

[8] = NCI Yeast Anticancer Drug Screen. Data for the cln2 rad14 strain (AID 165);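 also: 0% = growth equal to vehicle treated cultures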; conditions: S. cerevisiae cln2 rad14 strain, hits give high values
Procedure, shortened: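 The screen exposed genetically defined yeast (cln2 rad14) to test compounds and scored growth inhibition relative to vehicle-treated controls.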

[9] = NCI Yeast Anticancer Drug Screen. Data for the bub3 strain (AID 167); conditions: S. cerevisiae bub3 mutant strain, hits give high values
Procedure, shortened: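 Mutant yeast screening strain plus compound; vehicle-treated cultures serve as the 0% inhibition reference.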

[10] = NCI Yeast Anticancer Drug Screen. Data for the wt2 strain (AID 169); conditions: S. cerevisiae wt2 strain growth inhibition, hits give high values
Procedure, shortened: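 Steps: yeast strain treated with compound; growth recorded; inhibition calculated relative to cultures given vehicle alone.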

[11] = NCI Yeast Anticancer Drug Screen. Data for the mlh1 strain (AID 171);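 also: 0% = growth of vehicle-treated control cultures of the same strain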; conditions: S. cerevisiae mlh1 strain growth inhibition, hits give high values
Procedure, shortened: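 Yeast screen: mutant strain plus compound, growth scored against vehicle control wells.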

[12] = NCI Yeast Anticancer Drug Screen. Data for the sgs1 strain (AID 173);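 also: 0% = growth of vehicle-only control cultures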; conditions: S. cerevisiae sgs1 mutant, hits give high values
Procedure, shortened: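 Inhibition of yeast growth served as the measure. The mutant strain was treated with each compound, and growth was normalised to cultures receiving vehicle alone.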

[13] = NCI Yeast Anticancer Drug Screen. Data for the mlh1 rad18 strain (AID 175); conditions: S. cerevisiae mlh1 rad18 strain growth inhibition, hits give high values
Procedure, shortened: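 Compound-treated yeast growth, normalised to vehicle controls. Strain bears defined DNA repair mutations.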

[14] = NCI Yeast Anticancer Drug Screen. Data for the rad18 strain (AID 177); conditions: S. cerevisiae rad18 mutant growth inhibition, hits give high values
Procedure, shortened: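 Inhibition values reflect reduced yeast growth compared with vehicle-treated controls, using a strain engineered with a DNA damage repair defect.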

[15] = at 5.0 µM (retest, dose inferred, filed as 0.5)
[16] = at 50.0 µM (retest, dose inferred, filed as 5.0)

Measured: growth inhibition

OC(c1ccc(Br)cc1)(c1cccs1)C1CC1 (stereo not given)
inactive: [1]; at 1.2 µM 13% | [1]; at 3.7 µM 21% | [1]; at 11.0 µM 57% | [2]; at 1.2 µM -19% | [2]; at 3.7 µM 3% | [2]; at 11.0 µM 17% | [3]; at 1.2 µM 3% | [3]; at 3.7 µM 35% | [3]; at 11.0 µM 27% | [3]; at 33.0 µM 17% | [4]; at 1.2 µM 3% | [4]; at 3.7 µM 21% | [4]; [15] 57% | [4]; at 11.0 µM 56% | [5]; at 1.2 µM 18% | [5]; at 3.7 µM 22% | [5]; [15] 61% | [5]; at 11.0 µM 53% | [6]; [15] -7% | [7]; at 1.2 µM 6% | [7]; at 3.7 µM 2% | [7]; at 11.0 µM 26% | [8]; [15] 45% | [9]; at 1.2 µM 38% | [9]; at 3.7 µM 48% | [9]; [15] 48% | [9]; at 11.0 µM 62% | [10]; at 1.2 µM -12% | [10]; at 3.7 µM 8% | [10]; at 11.0 µM 31% | [11]; at 1.2 µM -15% | [11]; at 3.7 µM 4% | [11]; at 11.0 µM 38% | [12]; at 1.2 µM 17% | [12]; at 3.7 µM 29% | [12]; at 11.0 µM 57% | [13]; [15] 46% | [14]; at 1.2 µM 1% | [14]; at 3.7 µM 24% | [14]; at 11.0 µM 54%
active: [1]; at 33.0 µM 92% | [1]; at 100.0 µM 87% | [2]; at 33.0 µM 97% | [2]; at 100.0 µM 96% | [3]; at 100.0 µM 91% | [4]; at 33.0 µM 94% | [4]; [16] 100% | [4]; at 50.0 µM 91.2% | [4]; at 100.0 µM 94% | [5]; at 33.0 µM 99% | [5]; [16] 100% | [5]; at 50.0 µM 93.2% | [5]; at 100.0 µM 97% | [6]; [16] 99% | [7]; at 33.0 µM 96% | [7]; at 100.0 µM 96% | [8]; [16] 99% | [9]; at 33.0 µM 94% | [9]; [16] 100% | [9]; at 100.0 µM 93% | [10]; at 33.0 µM 97% | [10]; at 100.0 µM 96% | [11]; at 33.0 µM 96% | [11]; at 100.0 µM 95% | [12]; at 33.0 µM 95% | [12]; at 100.0 µM 95% | [13]; [16] 100% | [13]; at 50.0 µM 92% | [14]; at 33.0 µM 94% | [14]; at 100.0 µM 91%
